# Source: PubChem BioAssay (several laboratories)
# The list is not random: actives were taken first. Their share in the collection is about 12%.
# Ins promoter up: MIN6 insulin promoter up-regulation; MIN6 insulin promoter-GFP reporter, high-content imaging; stronger effect = higher value; z-score at 5 µM; hit rate 0.3% among 190,000;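 active = z-score above 3 at 5 µM with at least 500 cells counted in the well; inconclusive = wells under 500 cells, flagged as cytotoxic or low count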
# Lmaj promast: Leishmania major promastigote growth inhibition. Leishmania major promastigotes, resazurin fluorescence viability. inhibition, % at 10 µM. hit rate 9% among 200,000; in the data active = inhibition above about 50%;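 note: promastigotes grown with compound for 44 hours at 28 °C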
# WT yeast gro inh: growth inhibition of WT yeast, mitochondrial fusion screen | mitochondrial fusion phenotypic screen, WT strain | inhibition, % at 10 µM | hit rate 2.1% among 190,000 | AID 1362; in the data active = inhibition above about 58%; tested in S. cerevisiae
# INS promoter inh: TRM-6 insulin promoter activity inhibition; inhibition, % at 2 µM; hit rate 0.9% among 130,000; TRM-6 cells (human fetal islet line), insulin promoter-eGFP reporter, imaging; reporter expression induced with tamoxifen;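 active = inhibition above the mean plus 3 SD, with well images judged a real hit on visual review, cut at about 60% in these data, passing the limit was not always enough; inconclusive = inhibition over the cutoff but images rejected on review; inactive = inhibition not above the cutoff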
# ROMK primary: human ROMK K+ channel modulation, primary screen; P48048; Tet-inducible ROMK, thallium flux fluorescence; actives lie on both sides; B-score at 10 µM; hit rate 2% among 130,000; AID 1918;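 active = signal ratio slope over the read window, or its plate-corrected B-score, at least 3 SD from the plate mean, either direction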;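 note: B-score of the F/F0 ratio slope over 7 to 12 s after thallium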
# Target sequence (P48048 whole entry, looked up): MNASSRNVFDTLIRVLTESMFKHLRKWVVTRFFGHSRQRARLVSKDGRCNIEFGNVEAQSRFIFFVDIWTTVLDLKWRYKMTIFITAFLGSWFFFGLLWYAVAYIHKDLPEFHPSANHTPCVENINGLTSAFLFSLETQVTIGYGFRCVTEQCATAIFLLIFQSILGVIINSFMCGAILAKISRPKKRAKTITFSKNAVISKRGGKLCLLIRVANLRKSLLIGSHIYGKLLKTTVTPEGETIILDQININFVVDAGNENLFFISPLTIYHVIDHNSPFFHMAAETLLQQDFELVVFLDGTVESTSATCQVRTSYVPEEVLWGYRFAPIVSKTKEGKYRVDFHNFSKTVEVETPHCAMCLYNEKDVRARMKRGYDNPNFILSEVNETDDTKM
# Cl transport mod: KCC2 (human) Cl- transport modulation; Q9H2X9; KCC2 cells, thallium flux FluoZin-2 fluorescence; B-score of Tl+ flux slope (higher = more flux/activation; lower = inhibition) at 10 µM; hit rate 2.2% among 190,000; AID 1456;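 active = thallium flux slope and its plate-corrected score both differing from the plate sample mean at a set confidence after two filtering rounds, in either direction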;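 note: slope of fluorescence scaled to starting intensity during 10 to 20 s after thallium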
# ROMK retest: confirmation of human ROMK potassium channel modulators | shares compounds with ROMK primary | ROMK thallium flux, fluorescence ratio; stronger effect = lower value | normalized thallium flux (F/F0 slope) at 10 µM | hit rate 54% among 3,000;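 active = Flux at 10 µM at least 3 SD below or above vehicle control mean in one or both replicates; inconclusive = no clear call, values can overlap the other calls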
# * = called active by the depositor; ? = inconclusive; . = no result shown.
SMILES,Ins promoter up,Lmaj promast,WT yeast gro inh,INS promoter inh,ROMK primary,Cl transport mod,ROMK retest
COc1ccc(CNC(=S)NC2CCCC2)cc1,-0.31,-2,6,.,.,-0.072,.
COc1cccc(C(=O)C2CCCN(Cc3cccn3-c3cccnc3)C2)c1 (stereo not given),0.64,89*,-2,.,-2.9*,0.0078,0.072
COc1cc(C)ccc1OCCOCCOc1c(C)cc(C)cc1Br,.,-7,2,6,-0.55,-0.045,.
COCCn1c(SCC(=O)Nc2ccc(Cl)c(S(=O)(=O)N(C)C)c2)nc2ccccc21,-1.4,13,15,-7,-1.6,0.29,.
Cc1ccc(NC(=O)c2ccc(Nc3ccccc3F)nc2)cc1,-0.45,3,12,.,2.7*,-0.39,0.081
C=CC[n+]1c(-c2ccc(Cl)cc2Cl)csc1Nc1ccc(NC(C)=O)cc1,-0.68,53*,86*,.,2.5*,-0.78,0.079
C=C(C)CSc1nc2sc3c(c2c(=O)n1C1CCCCC1)CCN(C)C3,-0.83,.,.,.,.,-0.27,0.065*
Cc1sc(NC(=O)c2ccco2)c(C(c2cccnc2)N2CCN(CCO)CC2)c1C (stereo not given),-0.69,5,-7,-6,-0.43,-0.38,.
CCCCCOC(=O)c1[nH]c2c(c1C)C(=O)CC(c1ccco1)C2 (stereo not given),?,28,22,-37,2.1,-0.17,0.085
CN1/C(=C/C(=O)C2CC2)C(C)(C)c2ccccc21,0.1,10,7,-22,-0.88,-0.46,.
O=C(COc1ccccc1)Nc1ccccc1N1CCN(c2ccccc2)CC1,-1.3,-4,-9,6,.,-0.25,.
O=C(ON=C1CCN(c2ccc([N+](=O)[O-])cc2)CC1)c1ccccc1,0.28,-8,28,.,.,-1.2,0.067*
COc1ccc(Cn2nnnc2C(c2ccc(N(C)C)cc2)N2CCC(C)CC2)cc1 (stereo not given),-1.3,10,2,.,.,-0.48,.
Cc1ccc2[nH]c(=O)c(CN(Cc3ccccc3)C(=S)NCCCN(C)C)cc2c1,0.33,39,-18,33,-3.2*,0.1,?
CC(C)NS(=O)(=O)c1ccc2c(c1)NCC2,-0.04,49,-8,8,-0.022,0.66,.
CCCNC(=O)OC[C@H]1O[C@H](CCO/N=C/c2ccc(C(=O)N3[C@H](c4ccc(C)cc4)[C@@H](C)CC[C@H]3C(=O)OC)cc2)C=C[C@@H]1Oc1ccc(OC)cc1,-0.69,0,-2,24,-0.53,0.046,.
CC1CCN(C(C(=O)NC2CCCCC2)c2cc3c(cc2[N+](=O)[O-])OCO3)CC1 (stereo not given),-0.63,40,33,50,-3.1*,0.34,0.06*
Cc1nc(SCC(=O)c2cc3ccccc3oc2=O)c(C#N)c(-c2cccs2)c1C(=O)Nc1ccccc1,.,0,7,-400,-0.00036,0.22,.
O=C(CSCc1ccccc1)Nc1ccc(S(=O)(=O)N2CCOCC2)cc1,-0.15,0,2,-16,.,.,.
CC(C(=O)N1CCCCC1)n1ncn2cccc2c1=O (stereo not given),.,-5,-4,.,0.43,0.15,.
CCc1cccc2c(C=C(C#N)C#N)cn(CC(=O)N3CCCCCC3)c12,.,-2,-1,-32,.,-0.45,.
OCC1(CCOc2ccccc2)CCN(C2Cc3ccccc3C2)CC1,-1.2,88*,9,.,-3*,0.25,0.058*
O=C(c1cccs1)c1no[n+]([O-])c1C(=O)c1cccs1,3.8*,-3,7,24,.,-3.7,0.028*
O=C(Nc1ccc(OC(=O)c2ccco2)cc1)c1ccco1,0.14,-2,26,14,-1.7,.,.
CCOc1ccc(S(=O)(=O)N(C)c2ccc(OCC(=O)NCCc3ccc(OC)cc3)cc2)cc1,-0.2,.,.,.,.,0.32,.
SMILES,Ins promoter up,Lmaj promast,WT yeast gro inh,INS promoter inh,ROMK primary,Cl transport mod,ROMK retest
COCCOC(=O)c1[nH]c2c(c1C)C(=O)CC(c1cccs1)C2 (stereo not given),0.49,12,4,-154,1.1,0.0056,.
COc1ccc(-n2c(CN3CCN(Cc4ccccc4)CC3)nc3ccc([N+](=O)[O-])cc3c2=O)c(OC)c1,0.51,9,15,.,-0.06,0.028,.
CCOC(=O)c1cc2c(n(-c3ccc(Cl)cc3)c1=O)CCCC2=O,-0.44,16,-1,.,0.012,-0.17,.
CCN1CCS/C1=C\C=C\C1=[N+](CC)CCS1,?,100*,28,.,.,.,?
CCCS(=O)(=O)N1CCCC(C(=O)c2cccc(Cl)c2)C1 (stereo not given),0.13,-2,2,.,1.6,0.32,.
Cc1cccc(C)c1OCC(O)CNS(=O)(=O)c1ccccc1C(=O)N1CCCCC1 (stereo not given),-0.69,-3,17,-114,-1.8,.,0.075
CSc1ccccc1NC(=O)CN1CCN(Cc2ccccc2)CC1,-0.1,-3,11,.,-3.1*,0.3,0.072
